ATXN viability: cell viability loss in ATXN counter-screen | AID 651635 | 400,000 tested, 0.49% active | Potency, µM (titrated, usually from 56.7 µM), usual class: cytotoxic | S2 cells (HEK-293 line with an ATXN2-luciferase reporter) viability, CellTiter-Fluor protease fluorescence, 24 h; also: potency is read from the fitted curve at half-maximal effect; nearly all actives have a fitted effect of over 40% in size
a7 integrin act: activators of alpha7 integrin expression for muscular dystrophy; alpha7betagal myoblasts, beta-gal FDG fluorescence, 48 h; Potency, µM (top dose mostly 38.3 µM), for inactives: top-dose activation, actives largely listed as activators; 350,000 tested, 0.064% active; AID 624291;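 also: potency is read from the fitted curve at half-maximal effect; 100% = response of the positive control SU9516; nearly all actives have a fitted effect of over 60% in size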
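alpha7betagal+/- myoblasts (passage 13, 250/well) treated 48 h at 37C with compounds at 1:260 dilution of DMSO stock. Lysed, then beta-galactosidase activity read as FDG fluorescence (ex 480/em 540) after 30 min, with pre-read for autofluorescence.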
DRD3 agonist: agonists of human D3 dopamine receptor; D3R DiscoveRx beta-arrestin cells, luminescence, 90 min; P35462; 410,000 tested, 0.58% active; max activation, %; in the data active = max activation above about 30%; also: 0% is about no effect
Target sequence (P35462 whole entry, looked up): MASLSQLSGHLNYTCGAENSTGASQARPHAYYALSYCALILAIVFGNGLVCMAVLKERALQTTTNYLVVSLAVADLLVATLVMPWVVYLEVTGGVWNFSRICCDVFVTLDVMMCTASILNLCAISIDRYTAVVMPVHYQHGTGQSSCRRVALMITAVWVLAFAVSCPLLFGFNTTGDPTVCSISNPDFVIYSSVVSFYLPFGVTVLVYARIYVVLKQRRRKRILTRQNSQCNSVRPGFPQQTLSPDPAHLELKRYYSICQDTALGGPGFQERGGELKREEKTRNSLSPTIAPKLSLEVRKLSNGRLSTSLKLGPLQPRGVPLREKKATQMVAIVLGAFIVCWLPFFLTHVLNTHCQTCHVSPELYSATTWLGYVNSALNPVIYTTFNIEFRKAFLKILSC
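Agonist mode: compounds and dopamine controls were applied to plated cells for 90 min at 37 degrees C after an overnight attachment at 1500 cells/well. Luminescent read-out followed 30 - 60 minutes at room temperature with DiscoveRx detection reagent.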
IL-1B inflam inh: inflammasome signaling inhibition, IL-1 beta readout | THP-1 LPS/ATP IL-1B secretion, AlphaLISA, 16 h; active compounds read low | activity change, % at 57.5 µM | 360,000 tested, 4.7% active | AID 743279; in the data active = activity change below about -50%; inconclusive = mostly about -30% to -49%; also: % is scaled to controls: 0 for no effect and ±100 for the full control effect
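THP-1 cells pretreated 1 hr with compounds (up to 57.5 uM final), then stimulated with LPS (250 ng/mL final) plus ATP (1.25 mM final); secreted IL-1B measured by AlphaLISA after 16 hr, decreased signal indicating inhibition.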
DRD3 antagonist: blocks the human D3 dopamine receptor; 360,000 tested, 2.5% active; max response, negative = inhibition, %; D3R cells, DiscoveRx beta-arrestin luminescence, antagonist mode; active compounds read low; P35462; in the data active = max response below about -50%; inconclusive = no clear call, values can overlap the other calls; also: % is scaled to controls: 0 for no effect and ±100 for the full control effect
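Cells expressing the human receptor were seeded at 1500 cells/well, incubated overnight at 37 degrees C in 5% CO2, then exposed to library compounds with dopamine controls for 90 minutes at 37 degrees C before luminescent detection.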
ATXN2 expr inh: ATXN2 expression inhibition; HEK-293 ATXN2-luciferase reporter, luminescence, 24 h; 360,000 tested, 0.72% active; Potency, µM (doses to about 57 µM), for the others: top-dose activity change, negative = inhibition, actives largely listed as inhibitors; also: potency is read from the fitted curve at half-maximal effect; % is scaled to controls: 0 for no effect and ±100 for the full control effect; nearly all actives have a fitted effect of over 55% in size
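qHTS (up to 57 uM final) was run with 24 h compound exposure of reporter cells at 37 °C. Each well was multiplexed: SteadyGlo luminescence measured ATXN2-luciferase expression after a fluorogenic Gly-Phe-AFC viability readout (25 uM final).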
Starred values were filed as active, the others as inactive; i = inactive; ? = inconclusive; nt = not tested or not shown; ! = repeats disagree; [ ] = another dose, or the depositor's remark. A selection: hits, their analogues and other compounds. The true share with any hit is near 7%. Unless noted, calls follow the shape of the dose curve; as a rule, active = well fitted curve in the direction sought with a large enough effect; inconclusive = small, poorly fitted or top-dose-only effect, or another doubt; inactive = no such curve, though single readings can be large; an effect the other way counts as inactive or inconclusive.

SMILES	ATXN viability	a7 integrin act	DRD3 agonist	IL-1B inflam inh	DRD3 antagonist	ATXN2 expr inh
COC(=O)c1sc2nc(-c3ccccc3)nc(N3CCN(C)CC3)c2c1C	i	16.3%	-8.2	-15.0	-6.9	-0.9%
COc1cc2c(cc1OC)C(C)N(C(=O)c1cc3c(s1)-c1ccccc1OC3)CC2 (stereo not given)	?	-9.1%	1.9	-16.1	13.3	25.1µM*
O=C(NCc1cccnc1)c1ccc2sc([C@@H]3O[C@H](CO)[C@H](O)[C@H](O)[C@H]3O)nc2c1	i	nt	-5.3	34.7	-55.1*	2.3%
COc1ccc(C(C(=O)NC2CCCC2)N(Cc2ccc(F)cc2)C(=O)c2ccn[nH]2)cc1OC (stereo not given)	i	11.1%	3.0	16.8	-8.8	3.9%
Cc1c(-n2c(O)c(C3=c4ccccc4=NC3=O)sc2=O)c(=O)n(-c2ccccc2)n1C	i	12.9%	2.8	26.5	-20.7	-4.1%
O=C(c1ccco1)N(CCC(c1ccccc1)c1ccco1)Cc1ccc(F)cc1 (stereo not given)	i	10.0%	11.3	?	17.9	-12.7%
COc1ccc2cc3c(N)nn(C(=O)c4cccc([N+](=O)[O-])c4)c3nc2c1	i	41.3%	-4.7	-10.8	-4.7	2.1%
CC#CC[N+](C)(C)CCCCCCCCCCCC	?	-60.7%	-3.9	0.0	4.5	25.1µM*
COc1ccc(C(=O)Nn2c(SCC(=O)NC3CCCCC3)nc3ccccc3c2=O)cc1	i	-13.1%	15.1	?	-9.6	?
Nc1nc2c(ncn2[C@H]2C[C@H](O)[C@@H](CO)O2)c(=O)[nH]1	i	nt	-8.1	0.0	0.3	-2.1%
COc1ccc(/C=C/C(=O)NCC(=O)N/N=C/c2cc(Br)ccc2OC)cc1	i	-34.9%	-39.7	11.3	-57.8*	-2.8%
O=C(CSc1nnc(Cc2ccccc2)o1)c1cc(F)ccc1F	i	1.1%	-8.4	-1.1	-8.2	-1.6%
C[C@H](NCc1ccc(OCc2cccc(F)c2)cc1)C(N)=O	nt	nt	nt	nt	nt	19.3µM*
O=C(COc1ccccc1)Nc1sc2c(c1C(=O)Nc1ccccc1)CCCCC2	i	nt	-15.9	nt	nt	11.1%
CCOC(=O)c1ccc2ncc(-c3ccccc3)nc2c1	i	20.3%	-3.4	49.9	7.2	66.6%
COc1ccc(-c2nc(C#N)c(NCCN(C)C)o2)cc1	i	-9.4%	-8.4	-19.7	-61.3*	-5.1%
CC(=O)Nc1ccc(C(=O)CS(=O)(=O)c2ccc(C)cc2)cc1	i	32.2%	0.2	6.1	-0.7	-4.5%
CC1(C(=O)NCc2ccccc2)Cc2c(-c3ccc(C(N)=O)cc3)ccnc2O1 (stereo not given)	i	nt	58.5*	44.2	?	0.3%
Cc1ccc(NC2=NCC(=O)N2Cc2ccccc2)c(C)c1	i	9.7%	39.2*	28.4	82.5	-15.8%
COC(=O)c1cnn(-c2ccc(Cl)cc2)c1/C=N/NC(N)=S	?	-15.3%	4.3	-95.0*	12.9	-22.2%
O=S(=O)(CCN1CCCCC1)CCS(=O)(=O)CCN1CCCCC1	i	-49.4%	-4.4	-71.4*	6.0	-1.0%
CCc1ccc(OCc2ccc(C(=O)NCc3ccccn3)o2)cc1	i	-2.8%	-5.5	-10.6	-70.3*	31.1%
C[C@H](CO)N1C[C@H](C)[C@@H](CN(C)S(=O)(=O)c2cccs2)Oc2ccc(NC(=O)Cc3ccccc3)cc2C1=O	i	0.9%	8.4	-18.0	5.9	5.3%
CCCCn1c(N)c(N(CCOC)C(=O)C2CC(=O)N(c3ccc(CC)cc3)C2)c(=O)[nH]c1=O (stereo not given)	i	15.3%	6.0	-13.2	-0.9	-1.7%
CN1CCN(c2ccc([N+](=O)[O-])cc2C(=O)Nc2ccccc2)CC1	i	5.4%	-15.0	-2.9	-19.8	-21.7%[11.3 µM]
SMILES	ATXN viability	a7 integrin act	DRD3 agonist	IL-1B inflam inh	DRD3 antagonist	ATXN2 expr inh
O=C(c1ccoc1)N1CCN(c2cc(-c3ccccc3)nc3cc(-c4ccccc4)nn23)CC1	?	-40.2%	2.3	-2.7	13.9	?
Nc1c(N(CCC2=CCCCC2)C(=O)COc2ccc(F)cc2Cl)c(=O)[nH]c(=O)n1Cc1ccccc1	nt	-57.0%	-24.1	-54.8*	-91.5*	11.2µM*
COc1ccc(N2CC(O)=C(c3nc(-c4ccccc4)cs3)C2=N)cc1	i	-9.5%	-13.1	37.9	3.6	5.4%
CCOC(=O)c1c(-c2ccccc2)[nH]c2ccc(O)cc12	i	-23.6%	-4.1	-54.9*	-18.3	-7.8%
COC(=O)c1c(C)cc(O)c(C=O)c1O	i	-4.4%	-15.3	-11.8	-52.8*	2.0%
Cc1[nH]n2c(=O)c(C#N)c(-c3ccccc3)nc2c1-c1ccccc1	?	4.0%	0.2	49.7	-59.9*	-24.8%
CCOc1cc(NC(=O)c2ccccn2)c(OCC)cc1NC(=O)c1ccc(C)cc1	i	24.4%	-0.7	7.3	37.4	nt
C#CCn1c(=NC(=O)c2ccc(S(=O)(=O)N3CCc4ccccc4C3)cc2)sc2cc(S(N)(=O)=O)ccc21	17.8µM*	-70.5%	-4.0	41.3	-13.0	?
O=C(CN1CCC(n2nnc3cc(F)ccc32)CC1)NC1CC1	i	5.9%	-8.7	2.1	-56.7*	3.4%
Cc1nn(CCC(=O)NNC(=S)Nc2ccc(F)cc2)c(C)c1[N+](=O)[O-]	i	5.7%	1.7	-1.6	-77.4*	0.4%
CNCCCCOc1ccc(C(C)(C)C)cc1Cl	i	-70.4%	-17.0	-55.4*	-50.1*	-3.6%
CC(=O)Nc1ccc(OCC(O)CN2CCN(c3ccc(C)c(Cl)c3)CC2)cc1 (stereo not given)	i	-22.8%	-31.6	-13.4	-144.3*	?
COC(=O)c1ccc(CSc2nc3ccccc3c(=O)n2C)o1	i	-20.6%	7.0	?	-1.2	-12.1%
CCOC(=O)c1cc2cc(OC)ccc2n1C1CCN(CCc2ccccc2)CC1	?	nt	-8.1	-9.5	-109.2*	-24.9%
O=C(NCCC1CCCCN1S(=O)(=O)c1ccccc1)C(=O)Nc1ccc(F)cc1 (stereo not given)	?	2.5%	-4.5	?	-17.2	-15.4%
N#C/C(=C\c1ccccc1)C(=O)NCc1ccc(F)cc1	i	1.4%	-3.4	-97.5*	3.9	4.7%
CC1(S(=O)(=O)O)CC(=O)c2ccccc2C1=O (stereo not given)	nt	nt	1.8	?	0.0	25.1µM*
CN(C)c1ccc(C=c2c3ccccc3n3c2cc(-c2ccc(Cl)cc2)[n+]3C)cc1	11.2µM*	-56.4%	-5.9	-119.2*	-19.1	?
COc1cc(N=Nc2ccc3ccccc3c2)ccc1O	?	-31.0%	-2.2	-10.2	-22.0	3.4%
